Laboratory results as given in the supplement of paper PMC8285479.
Structures can show the parent of a compound that is named as a salt. ± gives the standard deviation of the averaged measurements. The full ranking holds about 1,900 compounds; the median of “normalised cell viability (NPI; 0 = phenylarsine oxide control, 1 = DMSO control)” is about 1, and the lowest 2% start at about 0.039. The list comes from a sample in which the lowest values are over-represented; it also holds similar structures and randomly drawn compounds.

Test system: NCI-H1944
Assay: normalised cell viability (NPI; 0 = phenylarsine oxide control, 1 = DMSO control) (fraction of DMSO control); NCI-H1944 is a non-small cell lung cancer line; higher = more viable cells (less compound toxicity)
Settings: 6 days
[1] = glucocorticoid arm: hydrocortisone 2.75 uM co-treatment, compound 1 µM
[2] = glucocorticoid arm: hydrocortisone 2.75 uM co-treatment, compound 5 µM
[3] = glucocorticoid arm: hydrocortisone 2.75 uM pre-treated 2 days and continued, compound 1 µM
[4] = glucocorticoid arm: hydrocortisone 2.75 uM pre-treated 2 days and continued, compound 5 µM
[5] = glucocorticoid arm: vehicle, compound 1 µM
[6] = glucocorticoid arm: vehicle, compound 5 µM
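Note: CTB read-out in 384-well plates, triplicate wells, NPI normalised per plate against 1 µM phenylarsine oxide (0) and 0.1% DMSO (1) controls.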

Structure (SMILES)	normalised cell viability [1]	normalised cell viability [2]	normalised cell viability [3]	normalised cell viability [4]	normalised cell viability [5]	normalised cell viability [6]
O=Nc1c(-c2c(O)[nH]c3cc(Br)ccc23)[nH]c2ccccc12	1.15 ± 0.01	1.24 ± 0.032	1.127 ± 0.011	1.16 ± 0.031	1.04 ± 0.01	1.07 ± 0.01
CCN1CCN(Cc2ccc(Nc3ncc(F)c(-c4cc(F)c5nc(C)n(C(C)C)c5c4)n3)nc2)CC1	0.493 ± 0.041	0.312 ± 0.06	0.528 ± 0.03	0.599 ± 0.14	0.252 ± 0.028	0.000109 ± 0.00093
N=C(NC(=O)c1nc(Cl)c(N)nc1N)Nc1ccccc1 [Phenamil methanesulfonate]	1.01 ± 0.011	1.04 ± 0.025	0.894 ± 0.22	1.06 ± 0.025	1.007 ± 0.0058	0.9977 ± 0.004
CCCCOc1c(C(=O)c2c(F)cc(C)cc2F)c[nH]c2nncc1-2	0.91 ± 0.018	0.988 ± 0.017	0.9857 ± 0.0032	1.02 ± 0.022	0.561 ± 0.04	0.861 ± 0.018
CN(C)CCCn1cc(C2=C(c3c[nH]c4ccccc34)C(=O)NC2=O)c2ccccc21	0.992 ± 0.017	1.06 ± 0.011	1.01 ± 0.02	1.01 ± 0.059	1.03 ± 0.011	1.05
Cn1cc(C2=C(c3cn(CCCSC(=N)N)c4ccccc34)C(=O)NC2=O)c2ccccc21 [Ro 31-8220 Mesylate]	0.998 ± 0.013	0.125 ± 0.013	0.973 ± 0.036	0.297 ± 0.087	1.013 ± 0.0058	0.0242 ± 0.0022
O=Nc1ccc2oc(=O)ccc2c1 [6-Nitroso-1,2-benzopyrone]	1.02 ± 0.01	1.02 ± 0.015	1.027 ± 0.0058	0.857 ± 0.29	1.013 ± 0.0058	1.02 ± 0.01
CN(C)CCC(c1ccc(Br)cc1)c1ccccn1 (single isomer, unassigned; (+)) [(+)-Brompheniramine maleate]	1.01 ± 0.017	1.023 ± 0.0058	1.05 ± 0.04	1.03 ± 0.021	1.006 ± 0.0069	1.02 ± 0.011
Nc1ncnc2c1ncn2[C@@H]1O[C@H](COP(=O)(O)CP(=O)(O)OP(=O)([O-])O)[C@@H](O)[C@H]1O.[Li+] [alpha,beta-Methylene adenosine 5'-triphosphate lithium salt]	1.02 ± 0.011	1 ± 0.036	1.01 ± 0.014	0.992 ± 0.013	1.005 ± 0.0081	1.02 ± 0.021
Cc1nc(N=Nc2cc(S(=O)(=O)O)c3cc([N+](=O)[O-])cc(S(=O)(=O)O)c3c2)c(COP(=O)(O)O)c(C=O)c1O [PPNDS tetrasodium]	1.001 ± 0.0085	1.01 ± 0.037	1.013 ± 0.0058	0.857 ± 0.27	0.9973 ± 0.0021	0.999 ± 0.0098
CC(NC(=O)C(O)c1cc(F)cc(F)c1)C(=O)NC1C(=O)N(C)c2ccccc2-c2ccccc21 (stereo not drawn)	0.973 ± 0.013	0.995 ± 0.017	0.977 ± 0.015	1.007 ± 0.0058	0.9893 ± 0.0038	0.9993 ± 0.0011
CO[C@H](C(=O)[C@@H](O)[C@@H](C)O)[C@@H]1Cc2cc3cc(O[C@H]4C[C@@H](O[C@H]5C[C@@H](O)[C@H](O)[C@@H](C)O5)[C@H](O)[C@@H](C)O4)c(C)c(O)c3c(O)c2C(=O)[C@H]1O[C@H]1C[C@@H](O[C@H]2C[C@@H](O[C@H]3C[C@](C)(O)[C@H](O)[C@@H](C)O3)[C@@H](O)[C@@H](C)O2)[C@H](O)[C@@H](C)O1 [Plicamycin]	0.0675 ± 0.0023	0.0276 ± 0.0011	0.102 ± 0.0097	0.0631 ± 0.0043	0.0202 ± 0.0011	0.011 ± 0.0021
CC1(C2CCCC2)Cc2cc(OCC(=O)O)c(Cl)c(Cl)c2C1=O (stereo not drawn)	0.983 ± 0.014	0.982 ± 0.037	0.9883 ± 0.0072	0.986 ± 0.084	0.998 ± 0.011	0.9853 ± 0.0067
Cc1ccc([N+](=O)[O-])cc1S(=O)(=O)N(C)C	1 ± 0.018	0.9945 ± 0.0095	1 ± 0.011	0.978 ± 0.028	1.004 ± 0.0094	1.007 ± 0.0052
Cc1ccc([N+](=O)[O-])cc1S(=O)(=O)N(C)/N=C/c1cnc2ccc(Br)cn12	0.025 ± 0.0023	0.0304 ± 0.0032	0.0674 ± 0.0086	0.0802 ± 0.022	0.0104 ± 0.005	0.00623 ± 0.0011
CCCCC/C=C\C[C@@H](O)/C=C/c1cccc(C[C@@H](O)CCCCO)n1	1.005 ± 0.0081	1.05 ± 0.04	1.01 ± 0.015	1.04 ± 0.011	1.013 ± 0.0058	1.027 ± 0.0058
OC[C@H]1O[C@@H](n2cnc3c(N[C@H]4CCC[C@@H]4O)ncnc32)[C@H](O)[C@@H]1O	1.017 ± 0.0058	1.01 ± 0.027	1.01 ± 0.01	1.01	0.993 ± 0.015	0.9927 ± 0.0095
CC[n+]1c(/C=C/C=C2/N(C)c3ccccc3C2(C)C)sc2ccccc21	0.467 ± 0.026	0.434 ± 0.017	0.901 ± 0.032	0.798 ± 0.02	0.237 ± 0.0069	0.112 ± 0.0067
NC(N)=N[C@@H](CCC(=O)O)C(=O)O [alpha-Guanidinoglutaric acid]	1.01 ± 0.01	0.983 ± 0.01	1.006 ± 0.0063	1.01 ± 0.021	0.9917 ± 0.0038	1.002 ± 0.0072
CCCCCCCCOc1ccccc1C(=O)Nc1ccc(C(=O)OCC[N+](C)(CC)CC)cc1 [Otilonium Bromide]	1.03 ± 0.01	1.03 ± 0.026	1.01 ± 0.026	1.03 ± 0.025	1.007 ± 0.0058	1.003 ± 0.0058
CC[C@@H]1C(=O)N(C)c2cnc(Nc3ccc(C(=O)N[C@H]4CC[C@H](N5CCN(CC6CC6)CC5)CC4)cc3OC)nc2N1C(C)C [BI6727 (Volasertib)]	0.346 ± 0.023	0.201 ± 0.025	0.58 ± 0.017	0.213 ± 0.15	0.0771 ± 0.019	0.0219 ± 0.0034
CC[C@@H]1C(=O)N(C)c2cnc(Nc3ccc(C(=O)NC4CCN(C)CC4)cc3OC)nc2N1C1CCCC1	0.535 ± 0.026	0.4 ± 0.057	0.797 ± 0.042	0.592 ± 0.083	0.0889 ± 0.011	0.0658 ± 0.0046
COc1cc(C(=O)NC2CCN(C)CC2)ccc1Nc1ncc2c(n1)N(C1CCCC1)CC(F)(F)C(=O)N2C	0.354 ± 0.024	0.359 ± 0.031	0.73 ± 0.022	0.7627 ± 0.007	0.066 ± 0.0089	0.0695 ± 0.004
